Inconclusive results are not listed. The source made the active and inactive calls. How the source made its calls, unless noted: active means hit-call score of the fitted dose curve at least 0.9, where 1 is the maximum; inactive means score below 0.9.
What was measured:
[1] = read-out: Pyruvate Dehydrogenase Kinase 4 (PDK4), PDK4 (gene 5166); experiment: LTEA_HepaRG_PDK4: Life Technologies and Expression Analysis (LTEA) Assay for Pyruvate Dehydrogenase Kinase 4 (PDK4) using HepaRG (AID 2283525); conditions: mRNA level, 48 h; actives raise or lower the signal
In short: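 Readout is qRT-PCR of PDK4 transcript, normalized to three housekeeping genes, with bidirectional fitting against 0.5% DMSO vehicle. Differentiated HepaRG cells were treated 48 h in serum-free induction medium, duplicate wells, eight-point half-log series topping at 100 uM.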

[2] = read-out: NAD(P)H dehydrogenase [quinone] 1 (NQO1), NQO1 (gene 1728); experiment: LTEA_HepaRG_NQO1: Life Technologies and Expression Analysis (LTEA) Assay for NAD(P)H dehydrogenase [quinone] 1 (NQO1) using HepaRG (AID 2283526); conditions: mRNA level, 48 h; actives raise or lower the signal
In short: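 Transcript induction or suppression is quantified by qRT-PCR in human HepaRG liver cells dosed for 48 hours. Eight half-log concentrations topping at 100 uM are used, with 0.5% DMSO as vehicle and baseline.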

[3] = read-out: Nuclear factor erythroid 2-related factor 2 (Homo sapiens) (UniProt Q16236); experiment: LTEA_HepaRG_NFE2L2: Life Technologies and Expression Analysis (LTEA) Assay for Nuclear factor erythroid 2-related factor 2 (NFE2L2) Transcription Factor using HepaRG (AID 2283527); conditions: mRNA level, 48 h; actives raise or lower the signal;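 on outcome: TaqMan qRT-PCR transcript level normalised to ACTB GAPDH and POLR2A housekeeping genes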
In short: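 NFE2L2 transcript level was read by qRT-PCR (housekeeping ACTB/GAPDH/POLR2A normalisation) after 48 h chemical treatment of HepaRG in serum-free induction medium. Duplicate 8-point half-log curves, top 100 uM, 0.5% DMSO vehicle; up- or down-regulation fitted against vehicle.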

[4] = read-out: succinate dehydrogenase complex iron sulfur subunit B (SDHB), SDHB (gene 6390); experiment: LTEA_HepaRG_SDHB: Life Technologies and Expression Analysis (LTEA) Assay for succinate dehydrogenase complex iron sulfur subunit B (SDHB) using HepaRG (AID 2283528); conditions: mRNA level, 48 h; actives raise or lower the signal
In short: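 HepaRG, 48 h exposure, 8-pt half-log series from 100 uM in 0.5% DMSO, duplicates. Readout: SDHB mRNA by Fluidigm qRT-PCR vs housekeeping genes; bidirectional fit relative to DMSO.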

[5] = read-out: Signal transducer and activator of transcription 3 (Homo sapiens) (UniProt P40763); experiment: LTEA_HepaRG_STAT3: Life Technologies and Expression Analysis (LTEA) Assay for Signal transducer and activator of transcription (STAT3) using HepaRG (AID 2283529); conditions: mRNA level, 48 h; actives raise or lower the signal
In short: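 STAT3 transcript quantified by qRT-PCR against three housekeeping genes (ACTB, GAPDH, POLR2A), fitted both directions relative to DMSO. HepaRG cultures exposed 48 h to eight half-log concentrations, top 100 uM, 0.5% DMSO, serum-free induction medium.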

[6] = read-out: solute carrier (SLCO1B1), SLCO1B1 (gene 10599); experiment: LTEA_HepaRG_SLCO1B1: Life Technologies and Expression Analysis (LTEA) Assay for solute carrier (SLCO1B1) using HepaRG (AID 2283530); conditions: mRNA level, 48 h; actives raise or lower the signal
In short: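 SLCO1B1 transcript levels were quantified by TaqMan qRT-PCR using three housekeeping genes for normalization. This followed 48 h chemical exposure (100 uM top, half-log, 8 points, 0.5% DMSO) of HepaRG liver cells, with gain or loss fitted relative to DMSO.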

[7] = read-out: Transforming Growth Factor (TGFA), TGFA (gene 7039); experiment: LTEA_HepaRG_TGFA: Life Technologies and Expression Analysis (LTEA) Assay for Transforming Growth Factor (TGFA) using HepaRG (AID 2283532); conditions: mRNA level, 48 h; actives raise or lower the signal
In short: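 TGFA transcript quantified by qRT-PCR (Fluidigm arrays) against three housekeeping genes, after 48 hours chemical treatment of HepaRG cells. Top concentration 100 uM with half-log dilutions, 8 points, duplicates, 0.5% DMSO.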

[8] = read-out: Transforming Growth Factor (TGFB1), TGFB1 (gene 7040); experiment: LTEA_HepaRG_TGFB1: Life Technologies and Expression Analysis (LTEA) Assay for Transforming Growth Factor (TGFB1) Transporter using HepaRG (AID 2283533); conditions: mRNA level, 48 h; actives raise or lower the signal
In short: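 TGFB1 transcript measured by qRT-PCR with normalisation to three housekeeping genes (ACTB, GAPDH, POLR2A); human HepaRG line treated in duplicate for 48 hr with an 8-point series topping at 100 uM, 0.5% DMSO vehicle, bidirectionally fitted.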

[9] = read-out: Tumor necrosis factor receptor 1 (TNFRSF1A), TNFRSF1A (gene 7132); experiment: LTEA_HepaRG_TNFRSF1A: Life Technologies and Expression Analysis (LTEA) Assay for Tumor necrosis factor receptor 1 (TNFRSF1A) using HepaRG (AID 2283535); conditions: mRNA level, 48 h; actives raise or lower the signal
In short: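 mRNA measured by qRT-PCR (TaqMan, Fluidigm arrays) against ACTB/GAPDH/POLR2A housekeepers after 48 h chemical exposure of HepaRG cells. Top concentration 100 uM, half-log 8-point series, duplicates; vehicle 0.5% DMSO, both fit directions.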

[10] = read-out: Thyroid Hormone Responsive (THRSP), THRSP (gene 7069); experiment: LTEA_HepaRG_THRSP: Life Technologies and Expression Analysis (LTEA) Assay for Thyroid Hormone Responsive (THRSP) using HepaRG (AID 2283536); conditions: mRNA level, 48 h; actives raise or lower the signal
In short: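 THRSP transcript quantified by Fluidigm qRT-PCR against three housekeeping genes after 48 h chemical exposure of HepaRG cells in serum-free induction medium; eight-point half-log series, top 100 uM, 0.5% DMSO vehicle, duplicate wells.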

[11] = read-out: Cellular tumor antigen p53 (Homo sapiens) (UniProt P04637); experiment: LTEA_HepaRG_TP53: Life Technologies and Expression Analysis (LTEA) Assay for Tumor Protein P53 (TP53) using HepaRG (AID 2283537); conditions: mRNA level, 48 h; actives raise or lower the signal
In short: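 HepaRG, 48 h exposure, top 100 uM, half-log 8-point, 0.5% DMSO vehicle, duplicates. Read: TP53 mRNA by TaqMan qRT-PCR, normalised to ACTB/GAPDH/POLR2A; bidirectional fit vs DMSO.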

[12] = read-out: UDP glucuronosyltransferase (UGT1A1), UGT1A1 (gene 54658); experiment: LTEA_HepaRG_UGT1A1: Life Technologies and Expression Analysis (LTEA) Assay for UDP glucuronosyltransferase (UGT1A1) using HepaRG (AID 2283538); conditions: mRNA level, 48 h; actives raise or lower the signal
In short: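 Cells are plated, cultured 48 h, switched to serum-free induction medium, then dosed 48 h at eight concentrations (max 100 uM, 0.5% DMSO). RNA is isolated and UGT1A1 expression measured by qRT-PCR; changes versus DMSO are fitted in both directions.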

[13] = read-out: UDP glucuronosyltransferase (UGT1A6), UGT1A6 (gene 54578); experiment: LTEA_HepaRG_UGT1A6: Life Technologies and Expression Analysis (LTEA) Assay for UDP glucuronosyltransferase (UGT1A6) using HepaRG (AID 2283539); conditions: mRNA level, 48 h; actives raise or lower the signal
In short: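 Expression was quantified by TaqMan qRT-PCR on Fluidigm arrays with ACTB/GAPDH/POLR2A normalization and bidirectional fitting against 0.5% DMSO. HepaRG cells (~100,000/well) were treated in duplicate for 48 h at eight half-log concentrations up to 100 uM in serum-free induction medium.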

[14] = read-out: X-box binding protein 1 (XBP1), XBP1 (gene 7494); experiment: LTEA_HepaRG_XBP1: Life Technologies and Expression Analysis (LTEA) Assay for X-box binding protein 1 (XBP1) using HepaRG (AID 2283540); conditions: mRNA level, 48 h; actives raise or lower the signal
In short: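 XBP1 transcript by qRT-PCR (housekeeping-normalized: ACTB, GAPDH, POLR2A) after 48 h chemical treatment of HepaRG cells, 8-point half-log series topping at 100 uM, vehicle 0.5% DMSO. Gain and loss of signal fitted relative to DMSO.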

[15] = LTEA_HepaRG_LDH_cytotoxicity: Cytotoxicity Assessment in the Life Technologies and Expression Analysis (LTEA) Assay (AID 2283563; active means hit-call score of the fitted dose curve at least 0.9, where 1 is the maximum;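 on AC50: LDH activity released into spent culture medium as a marker of cell death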)
In short: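 LDH release into culture medium read after 48 h chemical treatment of HepaRG cells. Duplicate wells, eight-point half-log series topping at 100 uM, 0.5% DMSO vehicle and baseline.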

[16] = TOX21_p53_BLA_p2_viability: Viability Assessment in the Tox21 HCT-116 p53 Agonism Beta-lactamase Assay, Phase 2 (AID 2283591; active means hit-call score of the fitted dose curve at least 0.9, where 1 is the maximum;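 further: compound exposure lasted 16 h at 37 °C; actives lower the ATP signal meaning cytotoxicity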)
In short: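 Cytotoxicity readout: CellTiter-Glo ATP luminescence, 30 min at room temperature, after the beta-lactamase read. Cells were HCT116 exposed 16 h at 37C to compounds pin-transferred at 217-fold dilution from DMSO stocks.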

[17] = read-out: TIMP1, TIMP1 (gene 7076); experiment: LTEA_HepaRG_TIMP1: Life Technologies and Expression Analysis (LTEA) Assay for TIMP1 using HepaRG (AID 2283534); conditions: mRNA level, 48 h; actives raise or lower the signal
In short: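 Bidirectional change in TIMP1 transcript versus 0.5% DMSO, measured by TaqMan qRT-PCR with three housekeeping genes for normalization. HepaRG human liver cells dosed 48 h in duplicate, top concentration 100 uM with half-log dilutions.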

[18] = ATG_XTT_Cytotoxicity: Cytotoxicity Assessment in the Attagene TRANS-FACTORIAL HepG2 Assay (AID 2283584; active means hit-call score of the fitted dose curve at least 0.9, where 1 is the maximum)
In short: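 Viability endpoint from XTT after 24 h chemical exposure of reporter-transfected human HepG2 liver cells; signal loss fitted relative to DMSO negative control.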

[19] = target: Cellular tumor antigen p53 (Homo sapiens) (UniProt P04637); experiment: TOX21_p53_BLA_p2_ratio: Tox21 HCT-116 p53 Agonism Beta-lactamase Assay, Ratio, Phase 2 (AID 2283592; active means hit-call score of the fitted dose curve at least 0.9, where 1 is the maximum)
In short: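 Read-out is the blue/green (460/530 nm, 405 nm excitation) ratio after 2 h CCF4-AM loading, fitted as gain versus DMSO. Compounds, pinned at 217-fold dilution from DMSO stocks, stayed 16 h on HCT-116 beta-lactamase reporter cells seeded 5 h earlier.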

[20] = read-out: sulfotransferase 2A1 (SULT2A1), SULT2A1 (gene 6822); experiment: LTEA_HepaRG_SULT2A1: Life Technologies and Expression Analysis (LTEA) Assay for sulfotransferase 2A1 (SULT2A1) using HepaRG (AID 2283531); conditions: mRNA level, 48 h; actives raise or lower the signal
In short: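 Expression change of SULT2A1, by qRT-PCR with three housekeeping-gene normalization, was scored bidirectionally versus DMSO. Cells: differentiated HepaRG, dosed in duplicate for 48 h across 8 points, highest 100 µM, half-log dilution, 0.5% DMSO.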

Sequence of Nuclear factor erythroid 2-related factor 2 (Homo sapiens) (Q16236 whole entry, looked up): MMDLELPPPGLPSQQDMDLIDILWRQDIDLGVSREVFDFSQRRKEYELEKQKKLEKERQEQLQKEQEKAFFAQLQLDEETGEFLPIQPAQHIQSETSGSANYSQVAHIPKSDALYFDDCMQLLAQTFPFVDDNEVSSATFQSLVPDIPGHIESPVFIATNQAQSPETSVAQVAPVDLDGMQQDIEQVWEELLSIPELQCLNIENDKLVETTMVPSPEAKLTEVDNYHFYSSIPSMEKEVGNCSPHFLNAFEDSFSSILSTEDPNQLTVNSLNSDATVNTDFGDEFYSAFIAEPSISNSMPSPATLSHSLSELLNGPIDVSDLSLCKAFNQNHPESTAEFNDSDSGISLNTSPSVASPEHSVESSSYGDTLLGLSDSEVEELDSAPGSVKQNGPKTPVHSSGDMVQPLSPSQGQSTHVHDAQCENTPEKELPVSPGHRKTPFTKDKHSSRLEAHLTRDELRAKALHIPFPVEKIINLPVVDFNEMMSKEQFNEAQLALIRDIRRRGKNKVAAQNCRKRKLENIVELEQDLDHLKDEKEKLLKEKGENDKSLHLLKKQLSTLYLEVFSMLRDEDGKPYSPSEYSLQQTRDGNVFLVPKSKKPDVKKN
Sequence of Cellular tumor antigen p53 (Homo sapiens) (P04637 whole entry, looked up): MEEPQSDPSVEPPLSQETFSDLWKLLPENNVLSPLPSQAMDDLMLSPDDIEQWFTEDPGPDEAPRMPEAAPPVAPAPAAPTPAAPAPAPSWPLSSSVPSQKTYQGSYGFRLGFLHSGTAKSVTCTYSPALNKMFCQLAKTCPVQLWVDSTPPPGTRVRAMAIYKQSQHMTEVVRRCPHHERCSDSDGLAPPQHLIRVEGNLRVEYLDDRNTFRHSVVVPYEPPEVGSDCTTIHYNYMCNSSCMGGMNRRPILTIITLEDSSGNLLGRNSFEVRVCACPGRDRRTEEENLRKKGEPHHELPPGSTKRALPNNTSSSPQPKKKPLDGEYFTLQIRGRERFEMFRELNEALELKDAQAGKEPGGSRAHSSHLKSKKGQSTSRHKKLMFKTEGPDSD
Sequence of Signal transducer and activator of transcription 3 (Homo sapiens) (P40763 whole entry, looked up): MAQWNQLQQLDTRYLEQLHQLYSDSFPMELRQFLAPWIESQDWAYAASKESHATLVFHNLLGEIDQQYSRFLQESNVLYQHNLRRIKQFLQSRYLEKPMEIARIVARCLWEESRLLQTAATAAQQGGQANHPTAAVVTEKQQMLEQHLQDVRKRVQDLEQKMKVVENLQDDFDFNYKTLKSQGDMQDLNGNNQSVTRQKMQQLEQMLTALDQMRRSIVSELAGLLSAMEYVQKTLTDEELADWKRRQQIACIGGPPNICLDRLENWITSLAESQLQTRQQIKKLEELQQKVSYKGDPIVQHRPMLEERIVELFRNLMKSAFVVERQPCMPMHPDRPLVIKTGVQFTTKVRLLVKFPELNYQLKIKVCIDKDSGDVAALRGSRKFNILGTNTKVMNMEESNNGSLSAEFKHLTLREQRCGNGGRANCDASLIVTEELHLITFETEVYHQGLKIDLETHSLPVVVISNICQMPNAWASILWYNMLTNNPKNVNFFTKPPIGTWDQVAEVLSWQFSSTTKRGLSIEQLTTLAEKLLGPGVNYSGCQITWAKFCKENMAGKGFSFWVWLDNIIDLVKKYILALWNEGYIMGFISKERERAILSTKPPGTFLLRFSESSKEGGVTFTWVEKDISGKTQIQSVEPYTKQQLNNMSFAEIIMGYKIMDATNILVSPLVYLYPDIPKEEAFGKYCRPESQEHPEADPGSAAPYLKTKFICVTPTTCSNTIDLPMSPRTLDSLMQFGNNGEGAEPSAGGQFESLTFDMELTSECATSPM

CC(C)CCCCCCOC(=O)c1ccc(C(=O)OCCCCCCC(C)C)c(C(=O)OCCCCCCC(C)C)c1
outcome [1]: inactive
outcome [2]: inactive
outcome [3]: inactive
outcome [4]: inactive
outcome [5]: inactive
outcome [6]: inactive
outcome [7]: inactive
outcome [8]: inactive
outcome [9]: inactive
outcome [10]: inactive
outcome [11]: inactive
outcome [12]: inactive
outcome [13]: inactive
outcome [14]: inactive
outcome [15]: inactive
outcome [16]: inactive

CCC(C)(C)C(=O)O[C@H]1C[C@@H](C)C=C2C=C[C@H](C)[C@H](CC[C@@H]3C[C@@H](O)CC(=O)O3)[C@H]21
outcome [1]: inactive
outcome [2]: inactive
outcome [3]: inactive
outcome [4]: inactive
outcome [5]: inactive
outcome [6]: inactive
outcome [7]: inactive
outcome [8]: inactive
outcome [17]: inactive
outcome [9]: inactive
outcome [11]: inactive
outcome [12]: inactive
outcome [13]: inactive
outcome [14]: inactive
outcome [15]: inactive
outcome [18]: inactive
outcome [16]: inactive
outcome [19]: inactive

Cc1[nH]cnc1C[C@H]1CCc2c(C)c3ccccc3n2C1=O
AC50 [1]: 68.3 µM (active)
outcome [2]: inactive
AC50 [3]: 44.5 µM (active)
AC50 [4]: 81.5 µM (active)
AC50 [6]: 21.5 µM (active)
AC50 [20]: 63.6 µM (active)
outcome [7]: inactive
outcome [8]: inactive
outcome [17]: inactive
AC50 [9]: 63.7 µM (active)
outcome [10]: inactive
AC50 [11]: 73.7 µM (active)
AC50 [12]: 64.3 µM (active)
AC50 [13]: 33.5 µM (active)
AC50 [14]: 10.4 µM (active)
AC50 [15]: 27.6 µM (active)
outcome [18]: inactive
outcome [16]: inactive
outcome [19]: inactive

Nc1cccc(N)c1
outcome [1]: inactive
outcome [2]: inactive
outcome [3]: inactive
outcome [4]: inactive
outcome [6]: inactive
outcome [20]: inactive
outcome [7]: inactive
outcome [8]: inactive
outcome [17]: inactive
outcome [9]: inactive
outcome [10]: inactive
outcome [11]: inactive
outcome [12]: inactive
outcome [13]: inactive
outcome [14]: inactive
outcome [15]: inactive
outcome [18]: inactive
outcome [16]: inactive
outcome [19]: inactive

From PubChem BioAssay (EPA / NIEHS)
